Laboratory results reported in ChEMBL document CHEMBL3988442, “University of Dundee, Small-Polar-MMV Screening Library” (2021).
Hit rate of the full screen: of about 69,000 compounds, about 950 (1.4%) showed an effect of 50% or more. The list comes from a sample in which strong results are over-represented; it also holds similar structures and randomly drawn compounds.

System: Mycobacterium tuberculosis
Experiment: Cornell M. t heat shock assay; also: in the data most compounds retested in dose-response had high values
Format: functional, organism-based
Design: dose or concentration left out as unconfirmed

SMILES | Percent Effect
O=c1[nH]c(N2CCCCC2)nc2c1CCN(Cc1cccnc1)C2 | -9.833%
CNC(=O)C1Cn2ccnc2C2(CCN(Cc3cccnc3)CC2)O1.O=C(O)C(F)(F)F.O=C(O)C(F)(F)F.O=C(O)C(F)(F)F (stereo not given) | -3.867%
Fc1cccc(Cl)c1CNCCCOc1ccccn1 | -11.57%
CCOCc1cccc(S(=O)(=O)Nc2ncc(C)s2)c1 | 52.82%
COCC(=O)N1CCCCC1c1ccnc(Nc2ncc(C)s2)n1 (stereo not given) | -16.88%
Cc1ccn(CCC(=O)NCc2ccco2)n1 | 6.355%
Cc1nccc(-c2cccc(-c3ccn(CC4CCNC4)n3)c2)n1 (stereo not given) | -11.22%
CNC(=O)C1(C)CN(Cc2cn(C)c3ccc(F)cc23)CCO1 (stereo not given) | 39.76%
CCCc1cc(=O)[nH]c(-n2nc(-c3cccs3)cc2N)n1 | 106.1%
O=C(CN1CCCCC1Cn1cncn1)Nc1ccncc1 (stereo not given) | -9.468%
CC(C)(C)c1cn2c(n1)C(CNCc1ccccn1)CCC2 (stereo not given) | 70.45%
CC(C)Cn1c(=O)nc2n1C(=O)N(c1ccc(F)cc1)C2 | 4.992%
Br.COc1ccc(C(=O)CN(C2=NCCCCC2)c2ccccc2)cc1 | 22.41%
c1ccc(-c2nc3c(c(NCc4n[nH]c5c4CCC5)n2)CCNC3)cc1 | 105.2%
C[C@H]1CN2C[C@H](O)CC2CN1Cc1ccc2nccnc2c1.Cl (stereo not given in full) | 2.113%
CCn1ccc(NC(=O)CN2C(=O)CC(C)(C)c3ccccc32)n1 | 2.312%
COCCN1CCc2cc(C(=O)NC(C)C)c(NCC3CC3)nc2CC1.O=C(O)C(F)(F)F.O=C(O)C(F)(F)F | -25.1%
C1CCC(CN2Cc3nnn(CC4CC4)c3C(COCC3CC3)C2)C1.O=C(O)C(F)(F)F (stereo not given) | 40.48%
COCCN(Cc1sccc1C)Cc1nccn1CCOC | -20.4%
O=C(CS(=O)(=O)c1ncccc1Cl)NC1CCCc2ccccc21 (stereo not given) | 57.06%
Cc1nc(-c2ccnc(N3CCNCC3)n2)no1.Cl.Cl | 10.1%
Br.Cn1cc(CN2CCOC(c3cccc(-c4cncnc4)n3)C2)cn1 (stereo not given) | -10.8%
Cc1ccc(CN(CCCn2ccnc2)Cc2c[nH]cn2)s1.O=C(O)CC(O)(CC(=O)O)C(=O)O | -3.628%
CN(C)C(=O)C1CCN(C2CCN(CC3CCC3)CC2)CC1.O=C(O)C(F)(F)F.O=C(O)C(F)(F)F | 5.992%
Cc1nc(C2CCN(Cc3ncc[nH]3)CC2)no1.O=CO | -19.83%
